Records with an inconclusive call do not appear. A call without a number means that no potency is given here. The source made the active and inactive calls. Unless noted, calls come from the whole dose curve; as a rule, active = well fitted inhibition curve with a large enough effect; inconclusive = small, poorly fitted or top-dose-only effect; inactive = no such curve, though single readings can be large or run the other way.
Molecular target: Aldehyde dehydrogenase, mitochondrial (Homo sapiens) (UniProt P05091)
Assay: qHTS for Inhibitors of the Aldehyde Dehydrogenase Family (ALDH2) Validation screens (AID 2061302; active = well fitted inhibition curve with a large enough effect; title and protocol of this record describe different tests)
Conditions: ALDH inhibition qHTS; series mostly up to 42.6 µM

Q: Which Potency does the source give for `NC[C@@H]1O[C@H](C23CC4CC(CC(C4)C2)C3)Cc2c1ccc(O)c2O` here?
A: inactive

Q: For `O=C(O)Cc1c[nH]c2ccc(O)cc12`, which Potency is on record?
A: inactive

Q: With `OCCN1CCN(CCCN2c3ccccc3C=Cc3ccccc32)CC1` as the compound, how does the Potency read?
A: inactive

Q: Which Potency does the source give for `CNCCNS(=O)(=O)c1cccc2cnccc12` here?
A: inactive

Q: For `O=C(CCCN1CCC(O)(c2cccc(C(F)(F)F)c2)CC1)c1ccc(F)cc1`, which Potency is on record?
A: inactive

Q: Which Potency does the source give for `O=c1cc(O)cc(/C=C/c2ccc(O)c(O)c2)o1` here?
A: inactive

Q: Which Potency does the source give for `c1ccc(C(NCCNC(c2ccccc2)c2ccccc2)c2ccccc2)cc1` here?
A: inactive

Q: For `NC(N)=Nc1nc(CSCC/C(N)=N/S(N)(=O)=O)cs1`, which Potency is on record?
A: inactive

Q: With `C=CCn1c(=O)c2c(nc(-c3ccc(S(=O)(=O)O)cc3)n2C)n(C)c1=O` as the compound, how does the Potency read?
A: inactive

Q: For `CN1CCN(CC(=O)N2c3ccccc3C(=O)Nc3cccnc32)CC1`, which Potency is on record?
A: inactive

Q: For `Cc1cccc(C(=O)NCN2CCN(c3ccccc3C#N)CC2)c1`, which Potency is on record?
A: inactive

Q: With `Oc1cc2c(cc1O)CN(C(=S)NCCc1ccc(Cl)cc1)CCC2` as the compound, how does the Potency read?
A: inactive

Q: Which Potency does the source give for `C[C@](Cc1ccc(O)c(O)c1)(NN)C(=O)O` here?
A: inactive

Q: With `COc1ccc(NC(=O)c2ccc(-c3ccc(-c4noc(C)n4)cc3C)cc2)cc1N1CCN(C)CC1` as the compound, how does the Potency read?
A: inactive

Q: With `CN1CCc2cc(NC(=O)Nc3cccnc3)ccc21` as the compound, how does the Potency read?
A: inactive

Q: For `CC(=O)NCCc1c[nH]c2ccc(O)cc12`, which Potency is on record?
A: inactive

Q: With `NCCC1CCCC(CCN)N1` (configuration not stated) as the compound, how does the Potency read?
A: inactive

Q: For `CN(CCCOc1ccc(Cc2ccccc2)cc1)CCC(=O)O`, which Potency is on record?
A: inactive

Q: Which Potency does the source give for `NCCCNCCCCNCCCN` here?
A: inactive

Q: Which Potency does the source give for `CCOC(=O)c1cnc2c(cnn2CC)c1NN=C(C)C` here?
A: inactive

Q: For `c1cnc(N2CCN(Cc3ccc4c(c3)OCO4)CC2)nc1`, which Potency is on record?
A: inactive

Molecular target: Aldehyde dehydrogenase, mitochondrial (Homo sapiens) (UniProt P05091)
Assay: qHTS for Inhibitors of the Aldehyde Dehydrogenase Family (ALDH2) Confirmatory screens (AID 2061303; active = well fitted inhibition curve with a large enough effect; title and protocol of this record describe different tests; note: nearly all actives have a fitted effect of over 45% in size)
Conditions: ALDH inhibition qHTS; series mostly up to 45.4 µM

Q: With `CC1CN(S(=O)(=O)c2cccc3cnccc23)CCN1` (configuration not stated) as the compound, how does the Potency read?
A: inactive

Q: Which Potency does the source give for `Brc1ccc([C@H]2CN3CCSC3=N2)cc1` here?
A: inactive

Q: For `CCCCCCN(CCCCCC)C(=O)Cc1c(-c2ccc(F)cc2)[nH]c2ccccc12`, which Potency is on record?
A: inactive

Q: With `Cc1cc(N)c2ccccc2[n+]1CCCCCCCCCC[n+]1c(C)cc(N)c2ccccc21` as the compound, how does the Potency read?
A: inactive

Q: For `Cc1scc2c1N(C(=O)CN1CCN(C)CC1)c1ccccc1NC2=O`, which Potency is on record?
A: inactive

Q: Which Potency does the source give for `CCCn1cnc2c1c(=O)n(CCCCC(C)=O)c(=O)n2C` here?
A: inactive

Q: With `c1ccc(C(NCCNC(c2ccccc2)c2ccccc2)c2ccccc2)cc1` as the compound, how does the Potency read?
A: inactive

Q: For `CN1CCN(CC(=O)N2c3ccccc3C(=O)Nc3cccnc32)CC1`, which Potency is on record?
A: inactive

Q: For `CN(CCCOc1ccc(Cc2ccccc2)cc1)CCC(=O)O`, which Potency is on record?
A: inactive

Q: Which Potency does the source give for `CCOC(=O)c1cnc2c(cnn2CC)c1NN=C(C)C` here?
A: inactive

System: not listed separately
Assay: qHTS for Inhibitors of the Aldehyde Dehydrogenase Family (ALDH1A2, ALDH1A3, ALDH2, ALDH3A1) (AID 2061307); note: nearly all actives have a fitted effect of over 50% in size
Conditions: ALDH inhibition qHTS; series mostly up to 50.3 µM

Q: Which Potency does the source give for `CC1CN(S(=O)(=O)c2cccc3cnccc23)CCN1` (configuration not stated) here?
A: inactive

Q: Which Potency does the source give for `Brc1ccc([C@H]2CN3CCSC3=N2)cc1` here?
A: inactive

Q: For `CCCCCCN(CCCCCC)C(=O)Cc1c(-c2ccc(F)cc2)[nH]c2ccccc12`, which Potency is on record?
A: inactive

Q: For `Cc1cc(N)c2ccccc2[n+]1CCCCCCCCCC[n+]1c(C)cc(N)c2ccccc21`, which Potency is on record?
A: inactive

Q: With `Cc1scc2c1N(C(=O)CN1CCN(C)CC1)c1ccccc1NC2=O` as the compound, how does the Potency read?
A: inactive

Q: With `CCCn1cnc2c1c(=O)n(CCCCC(C)=O)c(=O)n2C` as the compound, how does the Potency read?
A: inactive

Q: With `c1ccc(C(NCCNC(c2ccccc2)c2ccccc2)c2ccccc2)cc1` as the compound, how does the Potency read?
A: inactive

Q: With `CN1CCN(CC(=O)N2c3ccccc3C(=O)Nc3cccnc32)CC1` as the compound, how does the Potency read?
A: inactive

Q: Which Potency does the source give for `CN(CCCOc1ccc(Cc2ccccc2)cc1)CCC(=O)O` here?
A: inactive

Q: For `CCOC(=O)c1cnc2c(cnn2CC)c1NN=C(C)C`, which Potency is on record?
A: inactive

Molecular target: Retinaldehyde dehydrogenase 3 (Homo sapiens) (UniProt P47895)
Assay: qHTS for Inhibitors of the Aldehyde Dehydrogenase Family (ALDH1A3) Confirmatory screens (AID 2061311); note: nearly all actives have a fitted effect of over 60% in size
Conditions: ALDH inhibition qHTS; series mostly up to 46 µM

Q: For `CC1CN(S(=O)(=O)c2cccc3cnccc23)CCN1` (configuration not stated), which Potency is on record?
A: inactive

Q: Which Potency does the source give for `Brc1ccc([C@H]2CN3CCSC3=N2)cc1` here?
A: inactive

Q: For `CCCCCCN(CCCCCC)C(=O)Cc1c(-c2ccc(F)cc2)[nH]c2ccccc12`, which Potency is on record?
A: inactive

Q: For `Cc1cc(N)c2ccccc2[n+]1CCCCCCCCCC[n+]1c(C)cc(N)c2ccccc21`, which Potency is on record?
A: inactive

Q: For `Cc1scc2c1N(C(=O)CN1CCN(C)CC1)c1ccccc1NC2=O`, which Potency is on record?
A: inactive

Q: Which Potency does the source give for `CCCn1cnc2c1c(=O)n(CCCCC(C)=O)c(=O)n2C` here?
A: inactive

Q: With `c1ccc(C(NCCNC(c2ccccc2)c2ccccc2)c2ccccc2)cc1` as the compound, how does the Potency read?
A: inactive

Q: Which Potency does the source give for `CN1CCN(CC(=O)N2c3ccccc3C(=O)Nc3cccnc32)CC1` here?
A: inactive

Q: Which Potency does the source give for `CN(CCCOc1ccc(Cc2ccccc2)cc1)CCC(=O)O` here?
A: inactive

Molecular target: Retinaldehyde dehydrogenase 3 (Homo sapiens) (UniProt P47895)
Assay: qHTS for Inhibitors of the Aldehyde Dehydrogenase Family (ALDH1A3) Validation screen (AID 2061312); note: nearly all actives have a fitted effect of over 45% in size
Conditions: ALDH1A3 enzyme inhibition qHTS validation, fluorescence; series mostly up to 84.7 µM

Q: Which Potency does the source give for `Brc1ccc([C@H]2CN3CCSC3=N2)cc1` here?
A: inactive

Q: For `Cc1cc(N)c2ccccc2[n+]1CCCCCCCCCC[n+]1c(C)cc(N)c2ccccc21`, which Potency is on record?
A: inactive

Q: With `CCCn1cnc2c1c(=O)n(CCCCC(C)=O)c(=O)n2C` as the compound, how does the Potency read?
A: inactive

Q: With `CN(CCCOc1ccc(Cc2ccccc2)cc1)CCC(=O)O` as the compound, how does the Potency read?
A: inactive

Molecular target: Retinal dehydrogenase 2 (Homo sapiens) (UniProt O94788)
Assay: qHTS for Inhibitors of the Aldehyde Dehydrogenase Family (ALDH1A2) Confirmation screens (AID 2061314); note: nearly all actives have a fitted effect of over 65% in size
Conditions: ALDH1A2 enzyme inhibition qHTS confirmation; series mostly up to 45.9 µM

Q: For `CC1CN(S(=O)(=O)c2cccc3cnccc23)CCN1` (configuration not stated), which Potency is on record?
A: inactive

Q: Which Potency does the source give for `Brc1ccc([C@H]2CN3CCSC3=N2)cc1` here?
A: inactive

Q: With `CCCCCCN(CCCCCC)C(=O)Cc1c(-c2ccc(F)cc2)[nH]c2ccccc12` as the compound, how does the Potency read?
A: inactive

Q: Which Potency does the source give for `Cc1cc(N)c2ccccc2[n+]1CCCCCCCCCC[n+]1c(C)cc(N)c2ccccc21` here?
A: inactive

Q: With `Cc1scc2c1N(C(=O)CN1CCN(C)CC1)c1ccccc1NC2=O` as the compound, how does the Potency read?
A: inactive

Q: For `CCCn1cnc2c1c(=O)n(CCCCC(C)=O)c(=O)n2C`, which Potency is on record?
A: inactive

Q: For `c1ccc(C(NCCNC(c2ccccc2)c2ccccc2)c2ccccc2)cc1`, which Potency is on record?
A: inactive

Q: Which Potency does the source give for `CN1CCN(CC(=O)N2c3ccccc3C(=O)Nc3cccnc32)CC1` here?
A: inactive
